Data taken from PubChem BioAssay AID1259341 (Broad Institute, 2017).
Values without a mark were called inactive. Active and inactive are the calls of the source.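 Rule for the calls: active = activity change under -35% in any replicate well, with more than 20 beads read in that well; inactive = the rest.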

Molecular target: Caspase recruitment domain-containing protein 9 (Homo sapiens) + E3 ubiquitin-protein ligase TRIM62 (Homo sapiens) (UniProt Q9H257+Q9BVG3)
Assay: CARD9/TRIM62 protein interaction inhibitors – cell lysate, HEK293FT lysates, Luminex bead ELISA, primary screen (AID 1259341);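 note: PE anti-Flag signal of Flag-CARD9 captured by myc-TRIM62 beads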
Settings: PE fluorescence, active compounds read low, concentration not given here

Chain of Caspase recruitment domain-containing protein 9 (Homo sapiens) + E3 ubiquitin-protein ligase TRIM62 (Homo sapiens) (Q9BVG3 whole entry, looked up, the tested form may be a part): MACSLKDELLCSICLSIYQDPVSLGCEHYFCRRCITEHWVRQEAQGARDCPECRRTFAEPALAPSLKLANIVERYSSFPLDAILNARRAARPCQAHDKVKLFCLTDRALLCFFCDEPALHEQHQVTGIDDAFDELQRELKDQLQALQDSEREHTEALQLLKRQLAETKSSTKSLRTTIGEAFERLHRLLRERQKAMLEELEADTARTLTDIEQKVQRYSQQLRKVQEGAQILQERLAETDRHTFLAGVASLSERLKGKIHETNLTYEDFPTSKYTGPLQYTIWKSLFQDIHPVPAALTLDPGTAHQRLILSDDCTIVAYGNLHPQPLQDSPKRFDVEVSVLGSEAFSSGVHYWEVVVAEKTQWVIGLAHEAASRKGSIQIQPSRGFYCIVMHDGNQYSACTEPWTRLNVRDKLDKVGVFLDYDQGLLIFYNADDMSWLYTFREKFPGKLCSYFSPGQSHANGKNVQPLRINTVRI
Chain of Caspase recruitment domain-containing protein 9 (Homo sapiens) + E3 ubiquitin-protein ligase TRIM62 (Homo sapiens) (Q9H257 whole entry, looked up, the tested form may be a part): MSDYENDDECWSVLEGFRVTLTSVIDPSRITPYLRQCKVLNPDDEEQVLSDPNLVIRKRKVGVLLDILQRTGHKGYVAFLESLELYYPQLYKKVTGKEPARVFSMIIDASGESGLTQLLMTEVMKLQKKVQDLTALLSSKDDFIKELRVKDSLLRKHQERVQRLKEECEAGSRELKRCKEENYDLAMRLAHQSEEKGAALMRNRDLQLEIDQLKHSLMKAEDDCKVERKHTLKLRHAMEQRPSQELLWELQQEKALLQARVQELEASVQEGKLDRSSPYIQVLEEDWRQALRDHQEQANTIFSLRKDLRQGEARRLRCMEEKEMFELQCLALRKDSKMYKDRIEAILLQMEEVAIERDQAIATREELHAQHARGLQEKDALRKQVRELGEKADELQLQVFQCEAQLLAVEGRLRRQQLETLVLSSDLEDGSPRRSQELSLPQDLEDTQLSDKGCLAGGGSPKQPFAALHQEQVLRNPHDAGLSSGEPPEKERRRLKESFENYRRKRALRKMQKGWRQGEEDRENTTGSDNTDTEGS

SMILES	activity change, negative = inhibition
Cc1noc(C)c1S(=O)(=O)Nc1ccc2c(c1)C(=O)N([C@H](C)CO)C[C@H](C)[C@@H](CN(C)CC1CCCCC1)OCCCC[C@H](C)O2	7.9%
O=S(=O)(c1ccc2nc(-c3ccco3)c(-c3ccco3)nc2c1)N1CCOCC1	-5.03%
O=S(=O)(c1ccccc1)N1CC2CN(Cc3ccc(O)cc3)C2C1 (stereo unspecified)	-21%
CN1C(=O)C(c2ccccc2[N+](=O)[O-])C(=O)c2ccccc21 (stereo unspecified)	3.98%
O=C(O)Cc1c[nH]c2cccc(O)c12	0.751%
C[C@H](CO)N1C[C@H](C)[C@@H](CN(C)CC2CCCCC2)OCCCC[C@H](C)Oc2ccc(NS(C)(=O)=O)cc2C1=O	-25.8%
CCN(CCNC(=O)C1CCN(S(=O)(=O)c2c(C)noc2C)CC1)c1ccccc1	-0.84%
Cc1nn2c(c1-c1ccccc1)NC(c1ccco1)=CC2c1ccco1 (stereo unspecified)	21.4%
O=C(Nc1ncccc1O)c1ccc(OCC2CCCO2)cc1 (stereo unspecified)	2.58%
O=C(Nc1nc(-c2ccco2)c(-c2ccco2)s1)c1ccco1	-9.14%
Cc1ccc(-c2cc(C(=O)NCc3ccco3)c3ccccc3n2)o1	-2.28%
COc1ccc(S(=O)(=O)Nc2ccc3c(c2)C(=O)N([C@H](C)CO)C[C@H](C)[C@@H](CN(C)C(=O)C2CCCCC2)OCCCC[C@H](C)O3)cc1	-4.07%
O=C(Nc1ccc2oc(-c3ccncc3)nc2c1)c1ccc2c(c1)OCO2	-8.29%
NC(=O)C1(N2CCCCC2)CCN(c2ncc(NC(=O)c3cccc(Cl)c3)cc2C(=O)O)CC1	-53.8% (active)
CCSCCNC(=O)c1cncc(Br)c1	0.232%
CS(=O)(=O)c1ccc2ccn(O)c2c1	-9.61%
C(=C\c1ccco1)/c1nc2ccccc2[nH]1	-9.75%
O=C(O)c1ccc2nc(-c3ccco3)c(-c3ccco3)nc2c1	-13.9%

SMILES	activity change, negative = inhibition
CCc1nc(OCc2ccco2)c2sc3nc4c(cc3c2n1)COC(C)(C)C4	-2.36%
O=C1c2ccccc2-c2nc3ccccc3nc21	-4.55%
COc1ccc(S(=O)(=O)Nc2ccc3c(c2)C(=O)N([C@H](C)CO)C[C@H](C)[C@@H](CN(C)CC2CCCCC2)OCCCC[C@H](C)O3)cc1	5.92%
NC(=O)C1(N2CCCCC2)CCN(c2ncc(NC(=O)c3ccc(F)cc3)cc2C(=O)O)CC1	-19.3%
Cc1ccsc1[C@@H]1CCN(Cc2ccc(-c3ccn[nH]3)o2)C[C@H]1O	0.0372%
CCCc1cc(C(=O)N2CC[C@H]3CNC[C@H]32)n(C)n1	-0.754%
N#CCSc1nc2c(c(=O)n1Cc1ccco1)C1(CCCC1)Cc1ccccc1-2	-5.29%
N#Cc1c(-c2ccco2)cc(-c2ccccn2)nc1N	1.52%
O=C(CCCN1C(=O)NC2(CCCC2)C1=O)Nc1ccc(F)cc1	23.8%
O=C(O)c1cc(-c2ccco2)nc2ccccc12	15.8%
O=C(Nc1nc(-c2ccccn2)cs1)c1cccc(-n2cnnn2)c1	199%
O=C(NCc1cccnc1)c1ccccc1-c1nc(-c2ccccc2)no1	-1.01%
c1coc(-c2cn3ccc4ccccc4c3n2)c1	-1.55%
O=[N+]([O-])c1c(NCCCO)cc(SCc2ccco2)c2nonc12	15.3%
CCOC(=O)c1ccc(-c2ccc(C3CC(=O)Nc4cc5c(cc43)OCCO5)o2)cc1 (stereo unspecified)	-0.752%
CC(=O)Nc1ccc(Nc2nc(-c3nnc(-c4cccc(C)c4)o3)nc3ccccc23)cc1	-1.95%
N#Cc1c2c(c(NCc3ccco3)n3c1nc1ccccc13)CCC2	5.44%
Cc1ccc(S(=O)(=O)Nc2ccc3c(c2)C(=O)N([C@H](C)CO)C[C@H](C)[C@@H](CN(C)C(=O)C2CCCCC2)OCCCC[C@H](C)O3)cc1	6.06%
